Rows were chosen to be rich in hits. Some 5.2% of all compounds tested hit in one or more screens of this group.
SMARCA2 activ: activators of SMARCA2 function | MG213 cells, MMTV-luciferase reporter, dexamethasone, overnight | activation, % at 9.1 µM | actives 1% (n = 370,000) | AID 652017; in the data active = activation above about 7.8%
NadD block: inhibitors of Staphylococcus aureus NadD. inhibition, % at 20 µM. purified NadD enzyme, colorimetric absorbance read-out. actives 0.78% (n = 360,000). AID 602399; in the data active = inhibition above about 26%
SKN-1 block: inhibitors of C. elegans SKN-1; C. elegans VP596 Pgst-4::GFP/RFP ratio, acrylamide-induced, 24 h; inhibition, % at 21.8 µM; actives 0.49% (n = 360,000);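 active = interference check ratio from 0.5 to 1.5 plus GFP to RFP signal ratio inhibition reaching or exceeding a fixed threshold, cut at about 30% in these data, passing the limit was not always enough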
Vif inh: blocks HIV Vif function | inhibition, % at 7.49 µM | AID 602346 | HEK293T cells, Vif self-association by quenched fluorescence, imaging, 24 h | actives 0.35% (n = 340,000); in the data active = inhibition above about 50%, passing the limit was not always enough; inconclusive = no clear call, values can overlap the other calls; inactive = below about 31%
esBAF inh: inhibitors of esBAF chromatin remodeling in mouse ES cells | AID 602393 | actives 2% (n = 350,000) | reporter increase, % at 12.5 µM | Bmi1-luciferase knock-in reporter, 24 h; 100% = twice the neutral-well signal; in the data active = activation above about 40%; inconclusive = no clear call, values can overlap the other calls;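 note: a rise in the Bmi1 reporter signal indicates esBAF inhibition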
GRIN3A LBD mod: modulators (binders) of human NR3A ligand-binding domain | NR3A LBD differential scanning fluorimetry, Tm shift; 0% = protein alone, 100% = glycine-bound protein | Tm shift relative to glycine control, % at 25 µM | actives 2.5% (n = 340,000);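 active = melting temperature shift of at least 10% of the positive control shift, at one fixed dose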
Ring1 derepress: esBAF inhibition confirmed by Ring1 de-repression | 550 tested, under 10 active | mouse ESC E14, Ring1 mRNA RT-qPCR fold change | AID 743176 | fold change at 33 µM | shares compounds with esBAF inh;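 active = Ring1 gene expression raised more than 2-fold over untreated cells in both replicates at either tested dose; inconclusive = only one replicate above 2-fold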;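 note: Ring1 transcript normalised to actin housekeeping signal by TaqMan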
esBAF Fgf4 qPCR: esBAF inhibition confirmed by Fgf4 repression; shares compounds with esBAF inh; mouse ESC E14, Fgf4 mRNA qPCR fold change; stronger effect = lower value; actives 4% (n = 550); Fgf4 expression fold change at 33 µM;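 active = Fgf4 expression under 0.8 fold of control in both repeat measurements at one or both tested doses; inconclusive = under 0.8 fold in just a single repeat measurement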;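 note: Fgf4 transcript normalised to actin in duplex TaqMan qPCR; cells exposed to compound for 24 h before lysis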
esBAF Bmi1 qPCR: esBAF inhibition confirmed by Bmi1 de-repression; shares compounds with esBAF inh; mouse ESE14 ES cells, Bmi1 mRNA qPCR fold; stronger effect = higher value; fold change at 33 µM; 550 tested, under 10 active; AID 743180;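 active = Bmi1 expression fold change above 6 at either tested concentration, seen in replicate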
A549 tox SP: kills or reduces viability of A549 cells; A549 cytotoxicity, plate reader; shares compounds with esBAF inh; 550 tested, under 10 active; cell viability change % (negative = cytotoxic), % at 25 µM, hits read low; call rule not given here
HepG2 tox SP: HepG2 cell cytotoxicity at single point; shares compounds with esBAF inh; plate reader; stronger effect = lower value; activity change, negative = inhibition, % at 25 µM; actives 4% (n = 550); in the data active = activity change below about -50%
HEK293 tox SP: cytotoxicity in HEK293 cells. shares compounds with esBAF inh. plate reader. activity change, negative = inhibition, % at 25 µM, hits read low. actives 3% (n = 550). AID 743190; in the data active = activity change below about -38%, passing the limit was not always enough
NadD inh conf: confirmation of Staphylococcus aureus NadD inhibitors; actives 13% (n = 2,000); purified S. aureus NadD, colorimetric enzyme assay; shares compounds with NadD block; inhibition, % at 20 µM; in the data active = inhibition mostly above about 42%, no sharp cut-off; inactive = mostly below about 42%
SMARCA2 conf: confirmation of SMARCA2 (BRM) function activators | shares compounds with SMARCA2 activ | MG213 cells, MMTV-luciferase with dexamethasone, luminescence, overnight; MG213 cells expressing E1A, Rb sequestered; DMSO wells 0%, reference activator 100% | activation, % at 9.1 µM | actives 30% (n = 3,500) | AID 652260;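 active = activation above its plate's cutoff, the mean activation of tested wells plus 3 SD, cut at about 7.9% in these data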
VP16 Luc act: counter-screen for SMARCA2 activators: GAL4-VP16 luciferase reporter activation; shares compounds with SMARCA2 activ; HEK293 GAL4-VP16 pG5luc reporter, luciferase luminescence; scaled: DMSO wells 0%, SAHA wells 100%; activation, % at 9.1 µM; actives 41% (n = 3,500); AID 686939;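 active = activation above the solvent-only control well mean plus 3 SD, averaged across control plates, cut at about 5.2% in these data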
A number is an active result; 0 = inactive; ? = inconclusive; - = no result given.

SMILES	SMARCA2 activ	NadD block	SKN-1 block	Vif inh	esBAF inh	GRIN3A LBD mod	Ring1 derepress	esBAF Fgf4 qPCR	esBAF Bmi1 qPCR	A549 tox SP	HepG2 tox SP	HEK293 tox SP	SMARCA2 conf	VP16 Luc act	others
Cc1ccc(NC(=S)NCc2ccccc2)cc1[N+](=O)[O-]	0	0	0	0	-	0	-	-	-	-	-	-	-	-
Cc1ccc([N+](=O)[O-])cc1N=Nc1c(C)[nH]n(C(N)=S)c1=O	0	0	0	0	0	0	-	-	-	-	-	-	-	-
C[C@H](CO)N1C[C@H](C)[C@H](CN(C)C(=O)Nc2ccc(F)cc2)OCCCC[C@H](C)Oc2ccc(NS(=O)(=O)c3ccc(F)cc3)cc2C1=O	-	-	-	-	0	-	-	-	-	-	-	-	-	-
Cc1ccc(S(=O)(=O)N(C)C[C@@H]2Oc3ccc(NS(=O)(=O)c4cn(C)cn4)cc3CC(=O)N([C@H](C)CO)C[C@@H]2C)cc1	-	-	-	-	0	-	-	-	-	-	-	-	-	-
C[C@@H]1CN([C@@H](C)CO)C(=O)c2cc(Br)cnc2O[C@H]1CN(C)Cc1ccncc1	-	-	-	-	0	-	-	-	-	-	-	-	-	-
CC(=O)c1ccc(-c2ccc([C@H]3[C@H]4C=CC[C@@H](C)[C@@H]4C(=O)N3Cc3ccccc3)c(F)c2)cc1	0	0	0	0	0	0	-	-	-	-	-	-	-	-
Cc1ccc(CN2CC(C(=O)Nc3cc(C)ccn3)CC2=O)cc1 (stereo unspecified)	10	0	0	0	72	0	0	0.44	0	0	0	0	17	6.3
C[C@@H]1CN([C@H](C)CO)C(=O)c2cc(NS(=O)(=O)c3ccc(Cl)cc3)ccc2O[C@@H](C)CCCCO[C@@H]1CN(C)C(=O)c1ccccc1	-	-	-	-	0	-	-	-	-	-	-	-	-	-
CCNC(=O)C[C@@H]1CC[C@H]2[C@H](COc3ccc(NC(=O)Nc4ccc(F)cc4)cc3C(=O)N2C)O1	-	-	-	-	0	-	-	-	-	-	-	-	-	-
COc1cc(/C=N/NC(=O)Nc2cccc3nsnc23)cc(OC)c1OC	0	0	0	0	-	0	-	-	-	-	-	-	-	-
CCc1ccc2cc3c(cc2n1)C(=O)c1ccccc1-3	8.6	0	0	0	61	-	0	?	0	0	0	0	12	13
O=c1c2ccccc2sc2ccccc12	8.5	0	43	0	57	0	0	0	0	0	0	0	0	5.9
CCCC(=O)Nc1nc(C)c(-c2csc(Nc3cc(OC)ccc3OC)n2)s1	0	0	0	0	0	0	-	-	-	-	-	-	-	-
COc1ccccc1C(=O)NCCC(=O)NC1CCC(C)CC1 (stereo unspecified)	10	0	0	0	73	0	0	0	0	0	0	0	0	0
CC(Sc1ncnc2sc(-c3ccccc3)cc12)C(=O)N1CCNC1=O (stereo unspecified)	0	0	0	0	0	0	-	-	-	-	-	-	-	-
COc1ccc(S(=O)(=O)Nc2ccc3c(c2)C(=O)N([C@@H](C)CO)C[C@@H](C)[C@@H](CN(C)CC2CCCCC2)OCCCC[C@@H](C)O3)cc1	-	-	-	-	0	-	-	-	-	-	-	-	-	-
Nc1ccc2c(c1)Cc1cc(N)c(Cl)cc1-2	0	0	0	0	88	0	0	0	0	0	0	0	-	-
Nc1ccccc1/C=C/c1ccccc1N	9.9	0	0	0	112	0	0	0	0	0	0	0	14	10
CSc1ccccc1NC(=O)c1cc(C(C)C)on1	8.0	0	0	0	78	0	0	?	0	0	0	0	0	7.9
COc1ccc2c(c1)nc(-c1cccc(Br)c1)c(=O)n2C(c1ccccn1)c1nc2ccccc2[nH]1 (stereo unspecified)	7.9	46	0	0	72	-	0	0	0	0	0	0	-	-	NadD inh conf=0
COC(=O)C1CCc2c(ccc3c2CCCC3)C1=O (stereo unspecified)	11	0	0	0	60	0	0	0	0	0	0	0	0	8.5
COc1ccc2c(=O)c3ccccc3oc2c1	0	0	0	0	58	0	0	0	0	0	0	0	-	-
COc1ccc(OCc2cc(C(=O)NC(C)c3csc(C)n3)no2)c(Cl)c1 (stereo unspecified)	9.8	0	0	0	66	0	0	0	0	0	0	0	0	6.0
Cc1csc(SCCN2C(=O)c3ccccc3C2=O)n1	0	0	0	0	65	0	0	0	0	0	0	0	-	-
COc1ccc(Cl)cc1C(=O)NNC(=O)c1cccs1	12	0	0	0	55	0	0	0	0	0	0	0	0	0
SMILES	SMARCA2 activ	NadD block	SKN-1 block	Vif inh	esBAF inh	GRIN3A LBD mod	Ring1 derepress	esBAF Fgf4 qPCR	esBAF Bmi1 qPCR	A549 tox SP	HepG2 tox SP	HEK293 tox SP	SMARCA2 conf	VP16 Luc act	others
CO[C@H]1CN(C)C(=O)c2ccc(NC(=O)c3ccc4c(c3)OCO4)cc2OC[C@@H](C)NC[C@H]1C	-	-	-	-	0	-	-	-	-	-	-	-	-	-
Cn1cccc1C(=O)OCc1ccc(C(C)(C)C)cc1	11	0	0	0	84	0	0	?	0	0	0	0	0	6.4
O=C(NC1CCCCC1)c1n[nH]c2c1CC(c1ccccc1)CC2 (stereo unspecified)	8.0	0	0	0	70	0	0	0	0	0	0	0	0	12
C[C@H](CO)N1C[C@H](C)[C@@H](CN(C)C(=O)C2CCOCC2)Oc2ncc(-c3ccccc3)cc2C1=O	-	-	-	-	0	-	-	-	-	-	-	-	-	-
O=C1Nc2ccccc2N=C(c2ccc3c(c2)OCO3)C1N(C(=O)c1ccc2ccccc2c1)C1CC1 (stereo unspecified)	0	35	0	0	105	-	0	0	0	0	0	0	-	-	NadD inh conf=0
O=C(Nc1nc2c(s1)CCc1ccccc1-2)c1cccs1	0	0	0	0	71	0	0	?	0	0	0	0	-	-
CCOC(=O)c1cc(CC)sc1NC(=O)COC	0	0	0	0	0	0	-	-	-	-	-	-	-	-
CN(C)CCCNc1ncnc2c1cnn2-c1ccccc1	-	0	0	0	0	0	-	-	-	-	-	-	-	-
CC(C)NC(=O)N1C[C@H]2[C@@H](c3ccccc31)[C@H](CO)N2C(=O)c1ccccc1	-	-	-	-	0	-	-	-	-	-	-	-	-	-

From PubChem BioAssay
